In all, about 16,000 sequences were measured (“rpm ratio (pull-down/input)”: median about 0.5, highest 2% from about 5.5 on). Shown is part of a subset that was picked to be rich in the highest values.

Experimental findings from article PMC12820563, “FoxP3 forms a head-to-head dimer in vivo and stabilizes its multimerization on adjacent microsatellites” are described below.

For the experiment, the target named is T1, MBP-FoxP3dN (Mus musculus, UniProt Q99JB6 188-423).
T1 sequence: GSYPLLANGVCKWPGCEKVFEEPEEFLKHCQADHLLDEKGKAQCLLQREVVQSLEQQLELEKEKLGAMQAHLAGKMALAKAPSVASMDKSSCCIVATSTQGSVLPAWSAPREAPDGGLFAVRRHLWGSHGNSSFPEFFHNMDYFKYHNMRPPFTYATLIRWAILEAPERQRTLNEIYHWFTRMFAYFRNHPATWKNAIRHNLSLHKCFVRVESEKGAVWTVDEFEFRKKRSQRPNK
The experiment is described as follows: PD-seq (MBP pull-down with sequencing); 20 mM Tris-HCl pH 7.5, 100 mM NaCl, 1.5 mM MgCl2, 0.4 uM protein, 0.1 uM dsDNA library, 30 min, room temperature, amylose pull-down; high values mean tight binding. Conditions: protein: recombinant; tags: His6-MBP; chain copies: 2; dsDNA, one strand shown. The gist of the method:
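Amylose resin was used to capture complexes formed during 30 min at room temperature in Tris pH 7.5 buffer with NaCl and MgCl2 between 0.4 µM His6-MBP-tagged mouse FoxP3 or FoxP1 fragment lacking the N-terminus, expressed in E. coli, and 0.1 µM Klenow-filled double-stranded degenerate DNA library. After three washes, the DNA was released with proteinase K, barcoded by PCR and sequenced on Illumina. Binding is pooled-replicate reads-per-million enrichment, pull-down over input.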
Take “GATGATTGTTCTCCCAGCTGATGAATTTAAGGCATCGAGTAAACAAATTTTCCTAATCTTTCTGTTCAAGCGCCATCTAC”: the binding signal is 0.732 RPM ratio (pull-down/input). The same measure for “GATGATTGTTCTCCCAGCTGATGAATTTACCGGATCGAGTAAACAAATTTTCCTAATCTTTCTGTTCAAGCGCCATCTAC”: 0.251 RPM ratio (pull-down/input); for “GATGATTGTTCTCCCAGCTGATGAATTTTTGCCTTCGAGTAAACAAATTTTCCTAATCTTTCTGTTCAAGCGCCATCTAC”: 2.86 RPM ratio (pull-down/input); for “GATGATTGTTCTCCCAGCTGATGAATTCGGCAGCTCGAGTAAACAAATTTTCCTAATCTTTCTGTTCAAGCGCCATCTAC”: 1.36 RPM ratio (pull-down/input).

Regarding “GATGATTGTTCTCCCAGCTGATGAATTCGCATCTTCGAGTAAACAAATTTTCCTAATCTTTCTGTTCAAGCGCCATCTAC”, the binding signal is 5.81 RPM ratio (pull-down/input).

Turning to “GATGATTGTTCTCCCAGCTGATGAATTTTTTTTCTCGAGTAAACAAATTTTCCTAATCTTTCTGTTCAAGCGCCATCTAC”, the binding signal is 0.267 RPM ratio (pull-down/input). For “GATGATTGTTCTCCCAGCTGATGAATTGAGCACGTCGAGTAAACAAATTTTCCTAATCTTTCTGTTCAAGCGCCATCTAC”, the binding signal was 0.919 RPM ratio (pull-down/input).

For “GATGATTGTTCTCCCAGCTGATGAATTTTTGGCATCGAGTAAACAAATTTTCCTAATCTTTCTGTTCAAGCGCCATCTAC”, the binding signal is 0.785 RPM ratio (pull-down/input). Take “GATGATTGTTCTCCCAGCTGATGAATTATCCCGGTCGAGTAAACAAATTTTCCTAATCTTTCTGTTCAAGCGCCATCTAC”: the binding signal was 0.208 RPM ratio (pull-down/input).

As for “GATGATTGTTCTCCCAGCTGATGAATTGATGCATTCGAGTAAACAAATTTTCCTAATCTTTCTGTTCAAGCGCCATCTAC”, the binding signal was 6.87 RPM ratio (pull-down/input). To “GATGATTGTTCTCCCAGCTGATGAATTCGAGATATCGAGTAAACAAATTTTCCTAATCTTTCTGTTCAAGCGCCATCTAC” belongs 0.404 RPM ratio (pull-down/input). Regarding “GATGATTGTTCTCCCAGCTGATGAATTGTTGTTTTCGAGTAAACAAATTTTCCTAATCTTTCTGTTCAAGCGCCATCTAC”, the binding signal was 7.89 RPM ratio (pull-down/input). As to “GATGATTGTTCTCCCAGCTGATGAATTCCGGGTGTCGAGTAAACAAATTTTCCTAATCTTTCTGTTCAAGCGCCATCTAC”, the binding signal is 0.669 RPM ratio (pull-down/input). The same measure for “GATGATTGTTCTCCCAGCTGATGAATTGCTATTTTCGAGTAAACAAATTTTCCTAATCTTTCTGTTCAAGCGCCATCTAC”: 1.47 RPM ratio (pull-down/input).

In the case of “GATGATTGTTCTCCCAGCTGATGAATTGTAATACTCGAGTAAACAAATTTTCCTAATCTTTCTGTTCAAGCGCCATCTAC”, the binding signal was 0.756 RPM ratio (pull-down/input). The same measure for “GATGATTGTTCTCCCAGCTGATGAATTTGTTTCTTCGAGTAAACAAATTTTCCTAATCTTTCTGTTCAAGCGCCATCTAC”: 6.78 RPM ratio (pull-down/input); for “GATGATTGTTCTCCCAGCTGATGAATTCTGCCTCTCGAGTAAACAAATTTTCCTAATCTTTCTGTTCAAGCGCCATCTAC”: 5.87 RPM ratio (pull-down/input); for “GATGATTGTTCTCCCAGCTGATGAATTTTATTTGTCGAGTAAACAAATTTTCCTAATCTTTCTGTTCAAGCGCCATCTAC”: 6.21 RPM ratio (pull-down/input).

For the sequence “GATGATTGTTCTCCCAGCTGATGAATTCCTGAAATCGAGTAAACAAATTTTCCTAATCTTTCTGTTCAAGCGCCATCTAC”, the binding signal was 0.237 RPM ratio (pull-down/input).

Consider “GATGATTGTTCTCCCAGCTGATGAATTGTATCTCTCGAGTAAACAAATTTTCCTAATCTTTCTGTTCAAGCGCCATCTAC”, for which the binding signal was 1.51 RPM ratio (pull-down/input). To “GATGATTGTTCTCCCAGCTGATGAATTATTCATCTCGAGTAAACAAATTTTCCTAATCTTTCTGTTCAAGCGCCATCTAC” belongs 0.399 RPM ratio (pull-down/input). The same measure for “GATGATTGTTCTCCCAGCTGATGAATTACCGTTATCGAGTAAACAAATTTTCCTAATCTTTCTGTTCAAGCGCCATCTAC”: 0.764 RPM ratio (pull-down/input); for “GATGATTGTTCTCCCAGCTGATGAATTGTAGGCGTCGAGTAAACAAATTTTCCTAATCTTTCTGTTCAAGCGCCATCTAC”: 0.778 RPM ratio (pull-down/input); for “GATGATTGTTCTCCCAGCTGATGAATTATGGCATTCGAGTAAACAAATTTTCCTAATCTTTCTGTTCAAGCGCCATCTAC”: 5.55 RPM ratio (pull-down/input). Take “GATGATTGTTCTCCCAGCTGATGAATTTTCCCACTCGAGTAAACAAATTTTCCTAATCTTTCTGTTCAAGCGCCATCTAC”: the binding signal was 0.213 RPM ratio (pull-down/input). The same measure for “GATGATTGTTCTCCCAGCTGATGAATTTAAGCATTCGAGTAAACAAATTTTCCTAATCTTTCTGTTCAAGCGCCATCTAC”: 5.65 RPM ratio (pull-down/input); for “GATGATTGTTCTCCCAGCTGATGAATTGTATATCTCGAGTAAACAAATTTTCCTAATCTTTCTGTTCAAGCGCCATCTAC”: 3.03 RPM ratio (pull-down/input). The same measure for “GATGATTGTTCTCCCAGCTGATGAATTTACTTCTTCGAGTAAACAAATTTTCCTAATCTTTCTGTTCAAGCGCCATCTAC”: 0.632 RPM ratio (pull-down/input); for “GATGATTGTTCTCCCAGCTGATGAATTAGTTAGGTCGAGTAAACAAATTTTCCTAATCTTTCTGTTCAAGCGCCATCTAC”: 1.51 RPM ratio (pull-down/input). Regarding “GATGATTGTTCTCCCAGCTGATGAATTGGCCACGTCGAGTAAACAAATTTTCCTAATCTTTCTGTTCAAGCGCCATCTAC”, the binding signal is 0.526 RPM ratio (pull-down/input).

Consider “GATGATTGTTCTCCCAGCTGATGAATTCGTATATTCGAGTAAACAAATTTTCCTAATCTTTCTGTTCAAGCGCCATCTAC”, for which the binding signal was 2.61 RPM ratio (pull-down/input).

Consider “GATGATTGTTCTCCCAGCTGATGAATTGGCATCCTCGAGTAAACAAATTTTCCTAATCTTTCTGTTCAAGCGCCATCTAC”, for which the binding signal is 4.28 RPM ratio (pull-down/input).
